Laboratory results taken from PubChem BioAssay AID1159580 (chemical genetic matrix, 2015).
The whole screen tested about 5,500 compounds, of which about 2,000 (36%) were called active. Inconclusive results (about 18%) are left out. Rule as the data show it: active = normalized growth mostly below about 0.91 (no sharp cut-off); inconclusive = no clear call, values can overlap the other calls; inactive = mostly above about 0.92. Some of the results follow.

Assay: chemical genetic growth profiling, strain panel (AID 1159580);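 also: tested at 20 µM; growth read once vehicle control cultures reached saturation at 30 °C; 1 = growth at the plate median or of vehicle wells; lower values mean less growth of the strain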
Settings: growth OD

Measured: normalized growth

Cc1ccc(-c2cc(C(F)(F)F)nn2-c2ccc(S(N)(=O)=O)cc2)cc1
inactive: S. cerevisiae deletion strains, locus YJR075W, strain HOC1, hits give low values 1.02 | S. cerevisiae deletion strains, locus YKL009W, strain mrt4, hits give low values 0.965 | S. cerevisiae deletion strains, locus YKL068W, hits give low values 1 | S. cerevisiae deletion strains, locus YKL085W, strain MDH1 (second series), hits give low values 1 | S. cerevisiae deletion strains, locus YKL085W, strain MDH1, hits give low values 1 | S. cerevisiae deletion strains, locus YKL160W, strain elf1, hits give low values 1.03 | S. cerevisiae deletion strains, locus YKL190W, strain CNB1, hits give low values 0.999 | S. cerevisiae deletion strains, locus YKR001C, strain vps1, hits give low values 0.988 | S. cerevisiae deletion strains, locus YKR026C, strain gcn3, hits give low values 1.03 | S. cerevisiae deletion strains, locus YKR091W, strain srl3, hits give low values 1.02 | S. cerevisiae deletion strains, locus YLL001W, strain dnm1, hits give low values 1.03 | S. cerevisiae deletion strains, locus YLL026W, hits give low values 1.02 | S. cerevisiae deletion strains, locus YLL041C, strain sdh2, hits give low values 1.02 | S. cerevisiae deletion strains, locus YLR027C, strain aat2, hits give low values 1.02 | S. cerevisiae deletion strains, locus YLR039C, strain RIC1, hits give low values 0.967 | S. cerevisiae deletion strains, locus YLR058C, strain SHM2, hits give low values 0.998 | S. cerevisiae deletion strains, locus YLR102C, strain apc9, hits give low values 1.01 | S. cerevisiae deletion strains, locus YLR113W, strain HOG1, hits give low values 0.984 | S. cerevisiae deletion strains, locus YLR221C, strain rsa3, hits give low values 1.03 | S. cerevisiae deletion strains, locus YLR258W, strain gsy2, hits give low values 1.02 | S. cerevisiae deletion strains, locus YLR262C, strain YPT6 (second series), hits give low values 1.01 | S. cerevisiae deletion strains, locus YLR262C, strain YPT6, hits give low values 0.939 | S. cerevisiae deletion strains, locus YLR268W, strain sec22, hits give low values 1.08 | S. cerevisiae deletion strains, locus YLR320W, strain mms22, hits give low values 1.04 | S. cerevisiae deletion strains, locus YLR330W, strain CHS5, hits give low values 1 | S. cerevisiae deletion strains, locus YLR342W, strain FKS1 (second series), hits give low values 1.04 | S. cerevisiae deletion strains, locus YLR342W, strain FKS1, hits give low values 1.03 | S. cerevisiae deletion strains, locus YLR357W, strain rsc2, hits give low values 1.09 | S. cerevisiae deletion strains, locus YLR370C, strain arc18, hits give low values 1.03 | S. cerevisiae deletion strains, locus YLR371W, strain rom2, hits give low values 1.02 | S. cerevisiae deletion strains, locus YLR384C, strain iki3, hits give low values 1.02 | S. cerevisiae deletion strains, locus YLR418C, strain cdc73, hits give low values 1.01 | S. cerevisiae deletion strains, locus YML016C, strain PPZ1, hits give low values 0.989 | S. cerevisiae deletion strains, locus YML032C, strain rad52, hits give low values 1.05 | S. cerevisiae deletion strains, locus YML120C, strain ndi1, hits give low values 1.03 | S. cerevisiae deletion strains, locus YML124C, strain tub3, hits give low values 1.01 | S. cerevisiae deletion strains, locus YMR058W, strain fet3, hits give low values 1.03 | S. cerevisiae deletion strains, locus YMR078C, strain ctf18, hits give low values 1.02 | S. cerevisiae deletion strains, locus YMR125W, strain sto1, hits give low values 1.03 | S. cerevisiae deletion strains, locus YMR129W, hits give low values 1.02 | S. cerevisiae deletion strains, locus YMR205C, strain PFK2, hits give low values 1.04 | S. cerevisiae deletion strains, locus YMR223W, strain ubp8, hits give low values 0.999 | S. cerevisiae deletion strains, locus YMR231W, strain pep5, hits give low values 1.03 | S. cerevisiae deletion strains, locus YMR263W, strain SAP30, hits give low values 1.01 | S. cerevisiae deletion strains, locus YMR307W, strain GAS1, hits give low values 0.959 | S. cerevisiae deletion strains, locus YNL067W, strain RPL9B, hits give low values 1.02 | S. cerevisiae deletion strains, locus YNL071W, strain lat1, hits give low values 1.02 | S. cerevisiae deletion strains, locus YNL128W, strain TEP1, hits give low values 1.02 | S. cerevisiae deletion strains, locus YNL153C, strain GIM3, hits give low values 1.03 | S. cerevisiae deletion strains, locus YNL183C, strain NPR1, hits give low values 0.954 | S. cerevisiae deletion strains, locus YNL209W, strain ssb2, hits give low values 1.02 | S. cerevisiae deletion strains, locus YNL233W, strain BNI4, hits give low values 1.02 | S. cerevisiae deletion strains, locus YNL248C, strain rpa49, hits give low values 1.03 | S. cerevisiae deletion strains, locus YNL250W, strain rad50, hits give low values 1.02 | S. cerevisiae deletion strains, locus YNL271C, strain bni1, hits give low values 1.01 | S. cerevisiae deletion strains, locus YNL298W, strain CLA4, hits give low values 0.992 | S. cerevisiae deletion strains, locus YNL307C, strain MCK1, hits give low values 1 | S. cerevisiae deletion strains, locus YNL322C, strain KRE1 (second series), hits give low values 1.03 | S. cerevisiae deletion strains, locus YNL322C, strain KRE1, hits give low values 0.997 | S. cerevisiae deletion strains, locus YNR049C, strain mso1, hits give low values 1.03 | S. cerevisiae deletion strains, locus YNR052C, strain pop2, hits give low values 1.01 | S. cerevisiae deletion strains, locus YOL006C, strain TOP1, hits give low values 1 | S. cerevisiae deletion strains, locus YOL012C, strain htz1 0.962 | S. cerevisiae deletion strains, locus YOL147C, strain pex11, hits give low values 1.01 | S. cerevisiae deletion strains, locus YOR001W, strain rrp6, hits give low values 1.03 | S. cerevisiae deletion strains, locus YOR061W, strain CKA2, hits give low values 0.998 | S. cerevisiae deletion strains, locus YOR069W, strain VPS5, hits give low values 0.996 | S. cerevisiae deletion strains, locus YOR070C, strain gyp1, hits give low values 1.02 | S. cerevisiae deletion strains, locus YOR080W, strain dia2, hits give low values 1.05 | S. cerevisiae deletion strains, locus YOR083W, strain WHI5, hits give low values 1.02 | S. cerevisiae deletion strains, locus YOR106W, strain vam3, hits give low values 1.04 | S. cerevisiae deletion strains, locus YOR136W, strain idh2, hits give low values 1.01 | S. cerevisiae deletion strains, locus YOR144C, strain elg1, hits give low values 1.01 | S. cerevisiae deletion strains, locus YOR184W, strain ser1, hits give low values 1.01 | S. cerevisiae deletion strains, locus YOR231W, strain MKK1, hits give low values 0.968 | S. cerevisiae deletion strains, locus YOR265W, strain rbl2, hits give low values 1.01 | S. cerevisiae deletion strains, locus YOR270C, strain vph1, hits give low values 1.07 | S. cerevisiae deletion strains, locus YOR290C, strain snf2, hits give low values 1.03 | S. cerevisiae deletion strains, locus YOR316C, strain cot1, hits give low values 1.01 | S. cerevisiae deletion strains, locus YPL051W, strain arl3, hits give low values 1.02 | S. cerevisiae deletion strains, locus YPL055C, strain LGE1, hits give low values 0.986 | S. cerevisiae deletion strains, locus YPL078C, strain atp4, hits give low values 1.02 | S. cerevisiae deletion strains, locus YPL106C, strain sse1, hits give low values 1.04 | S. cerevisiae deletion strains, locus YPL240C, strain hsp82, hits give low values 1.02 | S. cerevisiae deletion strains, locus YPL241C, strain CIN2, hits give low values 0.995 | S. cerevisiae deletion strains, locus YPL256C, strain CLN2, hits give low values 0.96 | S. cerevisiae deletion strains, locus YPR119W, strain clb2, hits give low values 1.01 | S. cerevisiae deletion strains, locus YPR141C, strain kar3, hits give low values 1 | S. cerevisiae deletion strains, locus YPR163C, strain tif3, hits give low values 1.02 | S. cerevisiae deletion strains, locus YPR167C, strain met16, hits give low values 1.01 | S. cerevisiae deletion strains, strain wtn01, hits give low values 1.03 | S. cerevisiae strains, strain wild type, hits give low values 0.996
